Inconclusive results are not listed. The source made the active and inactive calls. Calls follow the shape of the dose curve; as a rule, active = well fitted cell-killing curve with a large enough effect in the repeat runs; inconclusive = weak or mixed curves, or effect the other way; inactive = flat fitted curve, though single readings scatter.
% is scaled to controls: 0 for no effect and ±100 for the full control effect.

A short description of this experiment: Human pregnane X receptor (PXR) small molecule agonists, qHTS cell viability counter screen (AID 1346977). Also: nearly all actives have a fitted effect of over 50% in size. Particulars: PXR-Luc HepG2 viability, CellTiter-Fluor, 24 h; series mostly up to 92.4 µM. The text has this:
U.S. Tox21 Program National Center for Advancing Translational Sciences [NCATS] NIH Chemical Genomics Center [NCGC] U.S. Environmental Protection Agency [EPA] National Institutes of Environmental Health Sciences [NIEHS] National Toxicology Program [NTP] U.S. Food and Drug Administration [FDA] Tox21 Assay Overview: The human pregnane X receptor (hPXR) regulates the expression of several drug metabolizing enzymes and induction of these proteins is a major mechanism for developing drug resistance in cancer. One such key enzyme catalyzing the drug metabolism is cytochrome P450 3A4 (CYP3A4). Changes in CYP3A4 expression affect drug metabolism, thereby reducing the therapeutic efficacy and altering toxicological response to a drug and which finally causes adverse drug interaction. To screen Tox21 libraries for compounds that activate hPXR-mediated CYP3A4 gene expression, PXR-Luc HepG2 cells were used. Also cytotoxicity of the compounds was tested in parallel by measuring the cell viability using CellTiter-Fluor assay system in the same wells.
Tox21 Assay Protocol Summary: PXR-Luc HepG2 cells were dispensed at 2,000 per well in 5uL of assay medium containing 5% charcoal-stripped FBS into white solid bottom 1536-well plates (Corning Life Sciences, Corning, NY) using a Multidrop Combi (Thermo Scientific, Waltham, MA) dispenser. The assay plates were incubated at 37 C and 5% CO2 for 5hr, and then 23nL of compounds dissolved in DMSO and positive control were transferred using a Pintool station (Wako, San Diego, CA). The assay plates were incubated at 37C and 5% CO2 for 24hr. For cytotoxicity read, after 23hr incubation at 37C, 1uL CellTiter-Fluor reagent (Promega Corporation, Madison, WI) was added to each well of the assay plates using Flying Reagent Dispenser (FRD, Aurora Discovery, San Diego, CA). After 1hr incubation at 37C and 5% CO2, the fluorescence signal was quantified using a ViewLux plate reader (PerkinElmer, Shelton, CT).
A general note: In qHTS, concentration-response curves come from the screen itself.
As to `CCC(=O)Oc1ccc2c(c1)CC[C@@H]1[C@@H]2CC[C@@]2(C)[C@H]1C[C@@H](OC(=O)CC)[C@@H]2OC(=O)CC`, the outcome was inactive. The same measure, in the same setting: the entry for `CN(C)C(C)(C)CO` is “inactive”; for `CCCc1ccc(O)cc1` it is “inactive”; for `CCOCCOCC` it is “inactive”.

Consider `OC1(c2ccc(Cl)cc2)CCNCC1`, for which the compound was classed as inactive. Same read-out and setting: the entry for `CCCCC1CCC(O)CC1` (stereo not given) is “inactive”; for `CC1(C)Oc2ccc(C#N)cc2[C@@H](N2CCCC2=O)[C@@H]1O` it is “inactive”. Still for that read-out and setting: the entry for `CC(=O)c1cc(C)oc1C` is “inactive”; for `CC(C)=CCC[C@@](C)(O)[C@H]1CC=C(C)CC1` it is “inactive”; for `CC(=O)CCc1ccc(OC(C)=O)cc1` it is “inactive”. On the same count and under the same terms, the entry for `CCCCCCCCCOC(=O)CCCCC(=O)OCCCCCCC` is “inactive”; for `C/C(CC(C)C)=N\O` it is “inactive”; for `CCCCOCC(C)O` (stereo not given) it is “inactive”. With `CC(C)CCOC(=O)c1ccccc1`, the compound was called inactive. `CC12CCC(C1)C(C)(C)C2O` (stereo not given): the compound was classed as inactive.

Consider `COC(=O)CCCCC(=O)O`, for which the call was inactive.

`CC(C)Cn1cnc2c1c(=O)n(C)c(=O)n2C`: the outcome was inactive. With `CC(C)Nc1ccccc1`, the result was inactive. As for `CCCCCCCCCCCCCCC(=O)NC(CO)CCCCCCCCCCCCCC` (stereo not given), the compound was classed as inactive. On to `CCCCCCCCCCCCCCCCCCOCCO`, for which the activity change, negative = cytotoxicity was 5.85% [at 19 µM] (inactive). With `O=C(Cl)c1ccccc1[N+](=O)[O-]`, the compound was called inactive. In the case of `Fc1ccccc1`, the outcome was inactive. Same read-out and setting: the entry for `C/C(=C1\CCOC(=O)S1)N(C=O)Cc1cnc(C)nc1N` is “inactive”. On the same count and under the same terms, for `CC(=O)O[C@@H]1CC2CCC1(C)C2(C)C` (stereo not given in full) the value was “inactive”; for `CC/C=C\CCOC(=O)c1ccccc1O`, “inactive”.

For the compound `C[C@@H](O)C(=O)O`, the outcome was inactive. Same read-out and setting: for `CC(S)C(C)S` (stereo not given) the value was “inactive”; for `CCCCCCCCCCCCCBr`, “inactive”. With `CN1C[C@@H]2C[C@H]1CN2c1cc2c(cc1F)c(=O)c(C(=O)O)cn2C1CC1`, the activity change, negative = cytotoxicity was -0.63% [at 19 µM] (inactive).

As for `Cc1ccc(N)cc1S(=O)(=O)O`, the compound was classed as inactive.

Turning to `O=C(O)CCCCCC(=O)O`, the outcome was inactive. The same measure, in the same setting: for `CCCC(=O)OC/C=C(\C)CCC=C(C)C` the value was “inactive”; for `CN(C)CCCCl`, “inactive”. `CCCC(=O)Nc1ccc(OCC(O)CNC(C)C)c(C(C)=O)c1` (stereo not given): the compound was classed as inactive.

As for `Cc1ccc(C(=O)O)cc1[N+](=O)[O-]`, the compound was called inactive. Still for that read-out and setting: for `CN(C)CCCO[C@@H]1[C@H]2OC(C)(C)O[C@H]2O[C@@H]1C(O)CO` (stereo not given in full) the value was “inactive”. For the compound `O=C(NCN1CCOCC1)c1cnccn1`, the compound was called inactive. Still for that read-out and setting: the entry for `c1ccc(-c2nn[nH]n2)cc1` is “inactive”. For the compound `CCCCCc1cccc(=O)o1`, the result was inactive. With `N[C@@H](CSCCCO)C(=O)O`, the activity change, negative = cytotoxicity is 9.45% [at 19 µM] (inactive).
